Screening data deposited in PubChem by several laboratories.
Shown are actives, neighbours in structure and some others; about 4.9% of the full set was active somewhere.
tim10-1 inh: growth inhibitors of tim10-1 mutant yeast; S. cerevisiae tim10-1 ts strain growth, BacTiter-Glo, 24 h; inhibition, % at 20 µM; 330,000 compounds, 2.2% hits;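 active means inhibition of at least 40%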;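 further: mutant grown at 25 °C; 0% = DMSO wells with yeast and 100% = wells holding no yeast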
tim23-1 inh: growth inhibitors of tim23-1 mutant yeast. S. cerevisiae tim23-1 growth, BacTiter-Glo luminescence, 24 h. inhibition, % at 20 µM. 330,000 compounds, 1.3% hits;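 active means growth inhibition of the mutant yeast at or above 50%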;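 further: temperature-sensitive mutant grown at 25 °C; plate controls were DMSO-treated mutant yeast for no effect and medium wells lacking yeast for full effect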
SKKanGAS inh: SKKanGAS growth inhibition; inhibition, % at 7.5 µM; 300,000 compounds, 1.3% hits; S. pyogenes SKKanGAS, kanamycin growth, BacTiter-Glo, 6 h;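 active means mean replicate score, as percent of positive control median, at least 50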;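 further: strain carries kanamycin resistance gene driven by streptokinase promoter and grows in 40 µg/ml kanamycin; loss of luminescence reflects streptokinase promoter inhibition or plain growth inhibition; 0% = median of DMSO wells and 100% = positive control at its reference dose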
NALP1 yeast inh: blocks the NALP1 inflammasome reconstituted in yeast; S. cerevisiae NALP1/ASC/caspase-1 growth, X-gal OD620, 72 h; inhibition, % at 10 µM; 280,000 compounds, 0.61% hits; in the data active means inhibition mostly above about 24%, no sharp cut-off; inactive means mostly below about 32%
TIM10 inh: growth inhibitors of TIM10 yeast strain; S. cerevisiae TIM10 strain growth, BacTiter-Glo luminescence, 24 h; inhibition, % at 10 µM; 330,000 compounds, 1.4% hits;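 active means inhibition of 40% or more at the single tested concentration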;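 further: wild-type TIM10 isogenic control strain grown at permissive 25 °C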
NALP3 yeast inh: NALP3 inhibition in yeast | Yeast reconstituted NLRP3/ASC/caspase-1, beta-gal luminescence, 24 h | 330,000 compounds, 0.39% hits | inhibition, % at 10 µM | AID 2825;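 active means inhibition of 50% or more; inactive means inhibition below 50%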;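 further: plate controls were induced DMSO wells for no effect and uninduced yeast grown without galactose for full effect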
* hit, by the source's call; . = no result shown.

SMILES | tim10-1 inh | tim23-1 inh | SKKanGAS inh | NALP1 yeast inh | TIM10 inh | NALP3 yeast inh
Cc1ccc(C(=O)CC(=O)c2ccc(C)cc2O)cc1 | . | . | 61.7* | 6.1 | . | .
CCOc1ccccc1N1CC(C(=O)Nc2ccc(S(=O)(=O)N3CCCCC3)cc2)CC1=O (stereo unspecified) | 5.8 | 11.0 | 10.7 | . | -1.0 | 17.7
O=C(Nc1ccc(F)cc1Cl)C1CCN(C(=O)Nc2ccccc2)CC1 | 14.0 | 9.4 | 15.0 | 19.5 | 9.1 | 14.3
COCCNC(=O)C(c1ccc(F)cc1)N(CCOC)C(=O)CCC(=O)Nc1ccccn1 (stereo unspecified) | 20.4 | 9.3 | -19.0 | 29.9 | -3.5 | 23.9
O=[N+]([O-])c1ccccc1NCCNc1ncc(C(F)(F)F)cc1Cl | 18.2 | -0.7 | 52.2* | 22.3 | 7.1 | 18.2
CC(C)Oc1ccc(C(=O)N(CN2CCCC2=O)c2ccc(F)cc2)cc1 | 19.2 | 3.3 | -17.0 | 40.7* | 0.5 | -2.7
CSc1nsc(/C=C/Nc2ccc(F)cc2)c1C#N | 29.3 | 33.5 | . | 3.1 | 21.0 | 1.7
Cc1cc(C)c2nc(NNC(=O)c3ccc(S(=O)(=O)N4CCCC(C)C4)cc3)sc2c1 (stereo unspecified) | -5.3 | 30.7 | 91.9* | 28.5 | -54.6 | -0.1
CCc1nnc(NC(=O)c2cccc(C(=O)Nc3nnc(CC)s3)n2)s1 | . | . | 99.0* | 10.0 | . | .
CN(C(=O)COC(=O)c1cc([N+](=O)[O-])ccc1Sc1ccccc1)C1CCS(=O)(=O)C1 (stereo unspecified) | 20.6 | 14.5 | 3.8 | 28.1* | 1.3 | 21.5
CCc1cc2c(=O)n(Cc3ccco3)c(SCc3c(C)noc3C)nc2s1 | 28.8 | 25.8 | 99.5* | -4.1 | 13.4 | 3.5
CCNc1nc(Oc2ccc(Cl)cc2Cl)cc(C(F)(F)F)n1 | 28.4 | -1.8 | 12.3 | 28.2 | -6.3 | -5.4
O=C(NNC(=S)NC(=O)c1ccccc1)c1ccc(O)cc1 | 7.9 | 11.7 | 74.1* | -0.7 | 1.5 | 22.5
COC(C(=O)Nc1ccnn1C1CCN(Cc2nccs2)CC1)c1ccccc1 (stereo unspecified) | -18.0 | -5.6 | 50.9* | 17.0 | 3.4 | -2.4
COc1ccc2ccc3c(c2c1)N=CC1(O3)N(C)c2ccccc2C1(C)C (stereo unspecified) | 30.7 | 11.8 | 93.4* | 4.3 | 25.1 | 7.6
COc1ccc(C)cc1N=Nc1ccc(O)c2ncccc12 | . | . | 93.8* | 18.7 | . | .
CCOC(=O)c1c(C)n(C)c2ccc(OC)c([N+](=O)[O-])c12 | 5.5 | -2.1 | 2.6 | 22.1* | 5.9 | 17.0
CC(=O)OCC1=C(C(=O)O)N2C(=O)[C@@H](NC(=O)CSc3ccncc3)[C@H]2SC1 | 0.2 | 4.4 | . | . | -0.6 | 2.4
Fc1ccc(-c2cc(C(F)(F)F)nc(N3CCCCC3)n2)cc1 | 7.4 | -17.3 | 65.5* | 32.3 | -10.6 | 8.0
Cc1cc(C)n(CC(O)COc2c(C)cccc2C)n1 (stereo unspecified) | 12.6 | 3.1 | -2.2 | 3.7 | 9.6 | 3.0
O=C1c2ccccc2NC(c2ccc(-c3ccccc3F)o2)N1O (stereo unspecified) | 20.9 | 29.7 | . | . | 10.1 | 22.0
O=C(CC(=O)c1ccccc1)Nc1ccccc1C(F)(F)F | 5.0 | 21.9 | -4.2 | -7.5 | 1.5 | 14.5
CC1=C(C(=O)Nc2ccc([N+](=O)[O-])cc2)C(c2cccc(C(F)(F)F)c2)NC(=S)N1c1ccccc1 (stereo unspecified) | 25.7 | 28.6 | 50.4* | 9.8 | 29.7 | -10.4
Cc1ccc(S(=O)(=O)N2CCN(c3ncccn3)CC2)c(C)c1 | -4.0 | 25.8 | -0.4 | . | -7.9 | 37.6
CC(=O)c1cccc(CN2CCC(n3nccc3NC(=O)CCOc3ccccc3)CC2)c1 | -2.7 | -1.0 | -0.3 | 31.3* | 4.2 | 17.8
SMILES | tim10-1 inh | tim23-1 inh | SKKanGAS inh | NALP1 yeast inh | TIM10 inh | NALP3 yeast inh
CC(C)OCCCn1c(-c2ccco2)nc2nc3ccccc3nc21 | 23.2 | 39.6 | -1.1 | 29.6 | 9.4 | 12.1
CCOC(=O)C1(CCOc2ccccc2)CCN(Cc2nccn2CC)CC1 | 27.8 | 12.5 | 11.4 | -0.7 | 17.5 | 9.5
Cc1ccccc1C(=O)Nc1ccc2nc3n(c(=O)c2c1)CCCC3 | 0.9 | -0.1 | -2.8 | 9.4 | 7.4 | 8.7
C[C@H](CO)N1C[C@H](C)[C@@H](CN(C)Cc2ccc(Cl)c(Cl)c2)Oc2c(NS(=O)(=O)c3cn(C)cn3)cccc2C1=O | 9.0 | 16.7 | . | . | 2.4 | 3.5
Nc1nc(CN2CCC(Cc3ccccc3)CC2)nc(Nc2ccccc2)n1 | 4.3 | -0.1 | 49.7* | 13.5 | -2.3 | 3.7
O=c1cc(CNCCCO)c2ccccc2[nH]1 | -10.2 | 9.2 | -14.9 | 26.4* | 1.7 | 3.6
O=C(NC(=S)NCCN1CCOCC1)c1ccc(Cl)cc1Cl | 9.8 | -9.1 | -3.5 | 23.5 | 0.0 | 17.5
COc1ccc(CC(=O)N2CCc3ccccc3C2)cc1 | 17.2 | 18.4 | 1.6 | 13.2 | 6.1 | 30.3
CC(=O)c1cccc(NC(=O)c2cc(=O)[nH]c3ccc(S(=O)(=O)N4CCOCC4)cc23)c1 | 10.1 | 6.4 | . | . | 0.6 | 9.1
CC(=O)OCC1=C(C(=O)O)N2C(=O)C(NC(=O)c3ccc(F)cc3)C2SC1 (stereo unspecified) | -1.7 | 9.2 | 90.3* | -10.2 | 11.8 | 9.3
CC(=O)c1cc2c(cc1NC(=O)CCc1c(C)nc3ncnn3c1C)OCO2 | 0.2 | 12.3 | . | . | 8.4 | 13.9
COc1ccc(Nc2nc(N)nc(CSC(=S)N3CCCCC3)n2)cc1 | 37.1 | 25.1 | -6.3 | -2.6 | 34.9 | -4.8
Cc1cc(C)c2sc(C)[n+](CCCS(=O)(=O)[O-])c2c1 | -0.6 | 3.5 | 2.6 | -19.8 | -4.6 | -12.6
CCCNC(=O)N1C2=NC(C(=O)OC)=C(C(=O)OC)[C@@H]3N(Cc4ccccc4)c4ccccc4[C@]23C[C@H]1CO | 0.0 | 2.4 | -1.8 | . | 3.5 | 22.0
COc1cccc(N=Nc2ccc3cccnc3c2O)c1 | 12.7 | 43.3 | 117.6* | 17.5 | 14.0 | 30.7
Oc1cc2c(cc1C(c1ccc(Br)cc1)N1CCCC1)OCO2 (stereo unspecified) | 39.8 | 36.3 | . | 43.2* | 32.9 | 44.4
CCO[C@@H]1OC(C(=O)NCc2ccccc2)=C[C@H](C2CCCCC2)[C@H]1CCCO | 18.2 | 17.1 | 13.3 | 21.0* | 9.9 | 11.9
CCN(c1ccc(NC(=O)c2cccc(S(=O)(=O)N3CCN(C)CC3)c2)cc1)C(C)C | 8.7 | -6.2 | -2.2 | 12.2 | -8.8 | 6.6
CC(=N\NC(=O)c1ccc([N+](=O)[O-])cc1)/C(=N/O)C(=O)Nc1ccccc1 | 4.2 | 0.5 | 2.0 | 1.4 | 11.7 | 16.6
CCCn1c(=O)c(C(=O)NNS(=O)(=O)c2ccc(Cl)cc2)c(O)c2ccccc21 | -8.6 | 27.4 | 95.8* | 15.8 | 2.6 | -3.0
Oc1ccc(N=Nc2ccc3c(c2)OCCO3)c2cccnc12 | 22.7 | 40.0 | 87.6* | 6.0 | -10.6 | 26.3
Cc1cccc(Nc2nc(N)nc(CN3CCN(c4ccc(F)cc4)CC3)n2)c1 | 28.7 | 20.4 | 64.8* | -15.0 | 18.9 | 21.0
COCc1cc(=O)[nH]c(Nc2nc3ccc(C)cc3o2)n1 | 11.6 | 12.8 | 69.7* | -8.4 | 2.2 | -10.8
